Results published in the supplement of paper PMC6555819.

Key:
Test in all cases: PBM binding z-score (relative to random genomic background probes); higher = stronger binding; sequences stand for … in GC…GCGATTGACAGCGTAGAATGAAGG
[1] = test system: FXR:RXRa (NR concentration 270 nM, RXRa partner concentration 90 nM)
Summary of the method: (§1)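 Binding z-scores were set against random background probes. The data came from custom Agilent 4×180K protein-binding microarrays carrying double-stranded probes with 34-nt variable regions, incubated 1 h with ligand-free nuclear receptor dimers. Partner-specific antibodies detected binding, and scanned fluorescence was regression-normalized.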

[2] = test system: LXRa:RXRa (NR concentration 270 nM, RXRa partner concentration 90 nM)
Summary of the method: as §1

[3] = test system: LXRa homodimer (NR concentration 270 nM)
Summary of the method: as §1

[4] = test system: LXRb:RXRa (NR concentration 270 nM, RXRa partner concentration 90 nM)
Summary of the method: as §1

[5] = test system: LXRb homodimer (NR concentration 270 nM)
Summary of the method: as §1

[6] = test system: PPARa:RXRa (NR concentration 270 nM, RXRa partner concentration 90 nM)
Summary of the method: as §1

[7] = test system: PPARg:RXRa (NR concentration 180 nM, RXRa partner concentration 90 nM)
Summary of the method: as §1

[8] = test system: PPARg:RXRa 270nM:90nM, anti-RXR (NR concentration 270 nM, RXRa partner concentration 90 nM)
Summary of the method: as §1

[9] = test system: PPARg:RXRa 30nM:10nM, anti-RXR (NR concentration 30 nM, RXRa partner concentration 10 nM)
Summary of the method: as §1

[10] = test system: PPARg:RXRa 90nM:30nM, anti-RXR (NR concentration 90 nM, RXRa partner concentration 30 nM)
Summary of the method: as §1

[11] = test system: PPARg:RXRa DBDmut IVT, anti-RXR (DBD mutation: RXRa K156A/R161A, NR concentration 270 nM, RXRa partner concentration 90 nM)
Summary of the method: as §1

[12] = test system: PPARg:RXRa IVT, anti-PPARg (NR concentration 270 nM, RXRa partner concentration 90 nM)
Summary of the method: as §1

[13] = test system: PPARg DBDmut:RXRa IVT, anti-PPARg (DBD mutation: PPARg1 K132A/R137A, NR concentration 270 nM, RXRa partner concentration 90 nM)
Summary of the method: as §1

[14] = test system: PPARg DBDmut IVT, anti-PPARg (DBD mutation: PPARg1 K132A/R137A, NR concentration 270 nM)
Summary of the method: as §1

[15] = test system: PPARg homodimer (NR concentration 180 nM)
Summary of the method: as §1

[16] = test system: PXR:RXRa (NR concentration 270 nM, RXRa partner concentration 90 nM)
Summary of the method: as §1

[17] = test system: PXR homodimer (NR concentration 270 nM)
Summary of the method: as §1

[18] = test system: RARa:RXR (NR concentration 270 nM, RXRa partner concentration 90 nM)
Summary of the method: as §1

[19] = test system: RARa homodimer (NR concentration 270 nM)
Summary of the method: as §1

[20] = test system: RARb:RXRa (NR concentration 270 nM, RXRa partner concentration 90 nM)
Summary of the method: as §1

Sequence | PBM binding z-score [1] | PBM binding z-score [2] | PBM binding z-score [3] | PBM binding z-score [4] | PBM binding z-score [5] | PBM binding z-score [6] | PBM binding z-score [7] | PBM binding z-score [8] | PBM binding z-score [9] | PBM binding z-score [10] | PBM binding z-score [11] | PBM binding z-score [12] | PBM binding z-score [13] | PBM binding z-score [14] | PBM binding z-score [15] | PBM binding z-score [16] | PBM binding z-score [17] | PBM binding z-score [18] | PBM binding z-score [19] | PBM binding z-score [20]
GTTGCTAGGTCAGGTTGGTCAGCTAACGGGTACG | 1.81 | 1.32 | 0.459 | 0.947 | 0.434 | 1.68 | 0.88 | 1.31 | -0.115 | 0.452 | 2.88 | 3.16 | 0.283 | -0.614 | 1.29 | 0.651 | 0.178 | 0.933 | 0.798 | 3.4
AGAATGAGGTTACCAAAGATCAGGAAAACGCTTG | 1.7 | 6.01 | -0.322 | 3.66 | -0.00832 | 3.51 | 2.7 | 2.54 | 0.962 | 2.01 | 4.01 | 3.35 | 0.931 | 0.626 | 0.925 | 1.57 | -0.0296 | 2.1 | 0.339 | 1.95
CCTCGGGGGACAGAAGGTCAGAGCTGTCCGCTTT | 2.39 | 3.78 | 0.464 | 3.58 | 2.95 | 3.5 | 0.517 | 2.66 | 0.439 | 1.51 | 0.436 | 1.38 | 1.67 | -0.683 | 1.59 | 2.99 | 0.0976 | 3.08 | -0.112 | 3.34
GCTTGTAGATCAAGGGTAAGAAAGACTAAGCTAA | -0.663 | -0.469 | -0.732 | -0.394 | -0.8 | 1.24 | 2.55 | 4.2 | 1.91 | 4.14 | 1.15 | 1.03 | -0.364 | -0.778 | 0.0991 | -0.426 | -0.45 | -0.346 | -0.786 | -0.0761
TCATATAGGTAAATGCTAGGTGAAACTCCGATCT | 1 | 0.883 | 0.327 | 0.756 | -0.00744 | 1.4 | 0.976 | 2.12 | 4.01 | 2.96 | 4.38 | 2.75 | 0.957 | 1.1 | 0.711 | 0.57 | 0.499 | 0.959 | 0.953 | 0.548
CTACCAAGGTGAACAAGGTCTTTGATTACTATTC | 0.811 | 0.534 | -0.122 | 1.18 | -0.113 | 1.71 | 0.626 | 0.721 | 0.0464 | 0.438 | 2.51 | 2.75 | 0.785 | 0.293 | 0.597 | 0.752 | 0.0854 | 0.973 | 0.482 | 1.72
